Pf growth 48h = P. falciparum growth inhibition at 48 hours (one generation). P. falciparum luciferase growth in erythrocytes, 48 h. Potency, µM (series often up to 28.7 µM), for the others: top-dose activity change, negative = inhibition, hits mostly inhibitors. 310,000 tested, 5.9% active. AID 504832
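Luciferase-expressing P. falciparum in infected erythrocytes (2% hematocrit, 0.1% parasitemia final) in RPMI 1640/0.5% Albumax were exposed to compound for 48 hours at 37 C, 5% CO2; growth read as luminescence.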
AMA1 RON2 block = AMA1-RON2 (P. falciparum) interaction inhibition | AID 720542 | AlphaScreen AMA1-biotinylated RON2 peptide binding | Potency, µM (highest dose often 58.2 µM), for inactives: at the top dose activity change, negative = inhibition, actives largely listed as inhibitors | 360,000 tested, 0.2% active;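 further: 0% = vehicle wells and -100% = peptide control; nearly all actives have a fitted effect of over 45% in size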
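AMA1 (3D7) with his tag at 25 nM final met compounds first, then biotinylated RON2 peptide at 25 nM; detection used donor plus acceptor beads, 10 µg/mL apiece, read by AlphaScreen after 30 min at room temperature.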
AmpC inh no detg = blocks E. coli AmpC beta-lactamase in detergent-free assay; P00811; Potency, µM (top dose mostly 57.1 µM), inactives show at the top dose activity change, negative = inhibition, most hits filed as inhibitors; AmpC nitrocefin hydrolysis, absorbance 480 nm, 0.0001% Triton; 330,000 tested, 0.52% active;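 further: plate controls were no compound for no effect and no enzyme for full effect; nearly all actives have a fitted effect of over 20% in size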
Target sequence (P00811 whole entry, looked up): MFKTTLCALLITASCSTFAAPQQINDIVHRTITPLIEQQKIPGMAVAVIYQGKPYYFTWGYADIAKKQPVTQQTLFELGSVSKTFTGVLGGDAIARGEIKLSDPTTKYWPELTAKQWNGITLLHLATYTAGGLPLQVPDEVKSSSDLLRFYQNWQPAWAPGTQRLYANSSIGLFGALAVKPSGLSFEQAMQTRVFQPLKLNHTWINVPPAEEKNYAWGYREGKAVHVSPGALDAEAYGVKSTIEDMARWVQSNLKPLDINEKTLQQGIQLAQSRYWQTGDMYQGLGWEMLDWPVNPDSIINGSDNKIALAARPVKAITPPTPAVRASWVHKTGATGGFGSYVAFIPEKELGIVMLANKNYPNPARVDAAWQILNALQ
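20 mM phosphate pH 7.0 + 0.01% (detergent screen) or 0.0001% Triton X-100; 5.3 nM AmpC reagent; cpd preinc 15 min RT; nitrocefin (800 uM stock) to start; A480 q20 s × 4 min; Activity was normalised to no-enzyme and no-compound control wells.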
AmpC inh detg = blocks E. coli AmpC beta-lactamase in detergent assay; P00811; AmpC hydrolysis of nitrocefin, absorbance 480 nm, 0.01% Triton; Potency, µM (doses to about 114 µM), for the others: top-dose activity change, negative = inhibition, most hits filed as inhibitors; 370,000 tested, 0.041% active; AID 485294;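 further: 0% = no-compound wells and -100% = no-enzyme wells; nearly all actives have a fitted effect of over 25% in size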
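AmpC (5.3 nM in the dispensed reagent) in 20 mM phosphate pH 7.0 with 0.01% (detergent screen) or 0.0001% Triton X-100 was preincubated with compounds for 15 min at room temperature. Nitrocefin was then added from an 800 uM solution, and hydrolysis was followed at 480 nm.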
Pf growth 96h = inhibits malaria parasite growth, 96 h. P. falciparum luciferase reporter growth, 96 h. Potency, µM (titrated, usually from 28.7 µM), without a hit: top-dose activity change, negative = inhibition, usual class: inhibitors. 320,000 tested, 6.9% active
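Infected RBCs, 2% Hct / 0.05% parasitemia final; luciferase-reporter P. falciparum; cpd 96 h, 37 C, 5% CO2; luciferase detection reagent; luminescence.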
HCV inhibitor = HCV inhibition; Potency, µM (series often up to 41.8 µM), without a hit: at the highest dose activity change, negative = inhibition, actives largely listed as inhibitors; Huh7.5.1 HCVcc-Cre infection, luciferase reporter, 44 h; AID 651820; 340,000 tested, 3.4% active
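Infectious HCVcc-Cre (~0.5 moi) was added to cells just after compound, with cells seeded 4 h earlier at 1,000 per well. Luciferase activity after 44 h culture reported infection; substrate was incubated 15 min at room temperature before reading.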
* marks the source's active call; other numbers are inactive results; ? = inconclusive; . = no result shown; [ ] = dose if it differs, or a comment. An excerpt weighted towards active compounds, which were near 11% of everything screened. The call rests on the fitted dose curve; in most records, active means well fitted curve in the direction sought with a large enough effect; inconclusive means small, poorly fitted or top-dose-only effect, or another doubt; inactive means no such curve, though single readings can be large; an effect the other way counts as inactive or inconclusive. Unless noted, on the % scale 0 is the no-effect control and ±100 the full control effect; potency means the concentration at half of the fitted maximal effect.

SMILES | Pf growth 48h | AMA1 RON2 block | AmpC inh no detg | AmpC inh detg | Pf growth 96h | HCV inhibitor
Cc1ccc(S(=O)(=O)N(C)C)cc1NC(=O)CN1C(=O)NC(Cc2c[nH]c3ccccc23)C1=O (stereo unspecified) | ? | -10% | -14% | -5% | ? | 2%
CC(=O)N1CCN(S(=O)(=O)c2cccc(C(=O)N(Cc3ccccc3)c3ccc(C)cc3)c2)CC1 | 5.9µM* | 43% | 305% | -3% | ? | -3%
Cc1ccc(CN2CCN(CC(=O)N3CCC(C(N)=O)CC3)C2=O)cc1 | . | 5% | . | . | . | 18%
CCc1cnc2c(c1SCc1cc(OC)cc(OC)c1)c(=O)n(C)c(=O)n2C | . | . | . | 3% | . | .
COc1nc(N2CCOCC2)nc(-n2cccc2)n1 | -10% | -14% | -8% | -13% | ? | 0.89µM*
COc1cccc(CC2(CO)CCN(Cc3cnc(N4CCOCC4)s3)CC2)c1 | -26% | 11% | 17% | 7% | 37% | ?
N#CC1(NC(=O)CN2C(=O)c3ccccc3C2=O)CCCCC1 | 0% | -10% | -8% | 2% | -26% | 14%
CN(C)C(=S)SC(=S)N(C)C | 5.4µM* | . | . | . | 3.4µM* | .
C=C1C2(C(=O)Nc3nccs3)CCC(C2)C1(C)C (stereo unspecified) | 1.2µM* | -1% | -4% | -6% | . | 1%
Cc1ccc2c(C)c(C(=O)N3CCC(c4nc5ccccc5s4)CC3)oc2c1C | . | . | . | 20% | . | .
CN1CCN(Cc2ccc3ccccc3c2)CC1 | ? | -1% | -12% | -13% | 12µM* | 0%
CCOc1ccc(N(CC(=O)NC2CCCCC2)C(=O)CCC(=O)Nc2nccs2)cc1 | 7.4µM* | 14% | -2% | -4% | -16% | -2%
CN1C(=O)C(CC(=O)Nc2ccc(F)cc2)N(Cc2cccs2)C1=S (stereo unspecified) | ? | 5% | -1% | 1% | ? | -1%
CCOc1cc(/C=C2/NC(=O)N(Cc3ccccc3F)C2=O)ccc1O | ? | 0% | -52% | -5% | ? | 10µM*
Cc1ccc(NC(=O)c2cccc(S(=O)(=O)N3CCc4ccccc4C3)c2)nc1 | 7.4µM* | -6% | -55% | -24% | 9.3µM* | ?
COc1ccc(Nc2nnc(-c3ccccc3)c3ccccc23)cc1C(=O)N1CCCCC1 | 9.3µM* | 11% | 91% | ? | 1.2µM* | -2%
COc1ccc(NC(=O)CN(C)C(=O)c2cc(-c3ccc(OC)cc3)nc3ccccc23)cc1 | 9.3µM* | -26% | 14% | -27% | ? | ?
Cc1ccccc1NC(=O)N1CCN(c2ncccn2)CC1 | 16% | -7% | -10% | -1% | 2.3µM* | 5%
Cc1ccccc1N1C(=O)C2C3CC(=O)C(c4ccccc43)C2C1=O (stereo unspecified) | 44% | -6% | -18% | 0% | 106% | -1%
Cc1ccc(-n2nnnc2-c2cnc3ccc(Cl)cc3c2-c2ccccc2)cc1 | ? | -11% | -50% | -6% | ? | 10µM*
C/C(=N\NC(=S)Nc1ccccc1)C1Cc2ccccc2C(=O)O1 (stereo unspecified) | 10µM* | 44% | -18% | -6% | ? | 2%
CC(=O)N1CCOc2cc(S(=O)(=O)Nc3cc(C(F)(F)F)ccc3Cl)c(C)cc21 | . | . | . | 21% | . | .
COc1ccc(NC(=O)CC2C(=O)N(Cc3cccs3)C(=S)N2C(C)C)cc1 (stereo unspecified) | 2.6µM* | -15% | -9% | 1% | 29%[5.75 µM] | 32%
Cc1ccc(CNC(=O)c2c(O)nc3ccccn3c2=O)cc1 | . | . | . | 7% | . | .
COc1cccc(CNC(=O)CCCn2nc(C)c3sc4ccccc4c3c2=O)c1 | . | . | . | 17% | . | .
SMILES | Pf growth 48h | AMA1 RON2 block | AmpC inh no detg | AmpC inh detg | Pf growth 96h | HCV inhibitor
COc1ccc(C(CNC(=O)c2c(C)nn(Cc3ccc(C)cc3)c2Cl)N2CCOCC2)cc1 (stereo unspecified) | 10µM* | -10% | 254% | 7% | ? | ?
Cc1ccc(C)c(Cn2c3ccccc3c3cnn(CC(=O)NCCCc4ccccc4)c(=O)c32)c1 | . | . | . | 5% | . | .
COc1cccc(-c2nc(CS(=O)CC(=O)NCCc3ccccc3)c(C)o2)c1 (stereo unspecified) | 5% | 22% | 71% | 2% | -11% | -2%
CCCC[N+]12CCC(CC1)C(C(=O)c1cccs1)C2 (stereo unspecified) | 10µM* | 7% | 2% | 0% | 2.6µM* | 1%
COc1ccccc1NC(=O)CN(C)S(=O)(=O)c1ccc2c(c1)c(=O)n(C)c(=O)n2C | . | . | . | -12% | . | .
Cc1cccc(-c2nc(CS(=O)CC(=O)NCCc3ccccc3)c(C)o2)c1 (stereo unspecified) | 12% | -6% | 98% | ? | 5.2µM* | -27%
COc1ccc(CSCC(=O)N/N=C/c2ccc(OCC(=O)NCc3ccco3)cc2)cc1 | -21% | 26% | -49% | -4% | -3% | ?
c1ccc(Nc2ccccc2)cc1 | 46% | 0% | -5% | 4% | 39% | 7%
Cc1cccc(-n2c(=O)c3ccccc3n(Cc3ccccc3)c2=O)c1 | . | . | . | 2% | . | .
O=C(c1cn(Cc2ccccc2)nc1-c1cccnc1)N1CCN(Cc2ccccc2)CC1 | ? | -6% | 118% | 1% | ? | -10%
COC1=C(Nc2ccccc2)C(=O)C(OC)=C(Nc2ccccc2)C1=O | . | 3% | . | . | . | 8%
O=C(O)c1[nH]c2ccc(Cl)cc2c1CC(=O)N1CCN(c2ccccc2)CC1 | -5% | -19% | -9% | -15% | . | -1%
Cn1c(=O)c2c(nc(CN3CCN(Cc4ccccc4)CC3)n2Cc2ccc(F)cc2)n(C)c1=O | 7.4µM* | -2% | 192% | ? | ? | -2%
COc1cccc(C2OC(=O)c3ccccc3N2C(C)=O)c1OC(C)=O (stereo unspecified) | -7% | 12% | -23% | 9% | 12µM* | -3%
Cc1[nH]c2ccccc2c1N=Nc1ccccc1F | 14% | -21% | -30% | 13% | 5% | 10µM*
COc1cccc(C2C3=C(CCCC3=O)Nc3nc(-c4cc(OC)c(OC)c(OC)c4)nn32)c1 (stereo unspecified) | ? | -8% | -3% | 2% | ? | -29%
